# Screening results as filed in PubChem BioAssay.
# SW480 rerep = A quantitative high throughput screen for small molecules that induce DNA re-replication in SW480 colon adenocarcinoma cells. actives 1.8% (n = 340,000). SW480 DNA re-replication, Hoechst DNA content imaging, 48 h. Potency, µM (top dose mostly 46.1 µM), inactives show at the highest dose re-replication activation, usual class: activators; note: potency is the fitted concentration of half-maximal effect; % of control where 0% means no effect; nearly all actives have a fitted effect of over 55% in size
#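 Quantitative HTS format with DMSO vehicle controls; 48 hr drug incubation at 37 C, then 40 min Hoechst staining and scanning imager measurement at 405 nm excitation.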
# KB-3-1 cytotox = qHTS assay for MDR1-selective chemotherapeutics: Primary screen using the parental adenocarcinoma cell KB-3-1; Potency, µM (highest dose often 46.1 µM), usual class: cytotoxic; actives 1.4% (n = 400,000); AID 1347075, 2019; KB-3-1 viability, CellTiter-Glo ATP luminescence, 72 h; note: potency is the fitted concentration of half-maximal effect; % is set by controls: 0 for no effect and ±100 for the full control effect; nearly all actives have a fitted effect of over 60% in size
#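 Using CellTiter-Glo luminescence, growth of non-resistant KB-3-1 adenocarcinoma cells is assessed 72 h after pin-tool compound addition at 37 °C. Normalized responses across the concentration series yield fitted curves.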
# MCF10A rerep = A quantitative high throughput screen for small molecules that induce DNA re-replication in MCF 10a normal breast cells. MCF 10A DNA re-replication, Hoechst nuclear intensity, 48 h. Potency, µM (doses to about 46.1 µM), inactives show at the top dose activity, positive = re-replication, actives largely listed as activators. actives 2.9% (n = 350,000). AID 624296, 2012; note: potency is the fitted concentration of half-maximal effect; % of control where 0% means no effect; nearly all actives have a fitted effect of over 50% in size
# KB-V1 MDR tox = qHTS assay for MDR1-selective chemotherapeutics: Primary screen using the drug-selected MDR subline cells KB-V1 | KB-V1 MDR cells viability, CellTiter-Glo, 72 h | Potency, µM (top dose mostly 46.1 µM), actives largely listed as cytotoxic | actives 3.4% (n = 400,000); note: potency is the fitted concentration of half-maximal effect; % is set by controls: 0 for no effect and ±100 for the full control effect; nearly all actives have a fitted effect of over 60% in size
#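 Compound-treated KB-V1 multidrug-resistant cells, 72 h, 37 degrees C; viability by CellTiter-Glo. Fitted qHTS curves give the values.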
# IL1B secr inh = qHTS for Inhibitors of Inflammasome Signaling: IL-1-beta AlphaLISA Primary Screen. THP-1 LPS/ATP IL-1B secretion, AlphaLISA, 16 h; active compounds read low. actives 4.7% (n = 360,000). activity change, % at 57.5 µM; in the data active = activity change below about -50%; inconclusive = mostly about -30% to -49%; note: % is set by controls: 0 for no effect and ±100 for the full control effect
#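 THP-1 cells pretreated 1 hr with compounds (up to 57.5 uM final), then stimulated with LPS (250 ng/mL final) plus ATP (1.25 mM final); secreted IL-1B measured by AlphaLISA after 16 hr, decreased signal indicating inhibition.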
# * marks the source's active call; other numbers are inactive results; i = inactive; ? = inconclusive; · = no result shown; ! = a repeat was not active. A selection: hits, their analogues and other compounds. The true share with any hit is near 9.9%. Unless noted, calls come from the whole dose curve; as a rule, active = well fitted curve in the direction sought with a large enough effect; inconclusive = small, poorly fitted or top-dose-only effect, or another doubt; inactive = no such curve, though single readings can be large; an effect the other way counts as inactive or inconclusive.
SMILES,SW480 rerep,KB-3-1 cytotox,MCF10A rerep,KB-V1 MDR tox,IL1B secr inh
O=C(CSc1nnc(CNC(=O)C23CC4CC(CC(C4)C2)C3)n1-c1ccc(F)cc1)Nc1ccc(F)cc1,12%,i,5%,?,13
CC(C)C(=O)N1CCN(c2ccc(NC(=O)c3cccs3)cc2)CC1,2%,i,2%,i,?
O=C(NCC1([N+](=O)[O-])CN(C(=O)c2ccccc2)CN(C(=O)c2ccccc2)C1)c1ccccc1,0%,i,2%,i,25
O=C(NCCN1CCCC1=O)C1CCC(=O)N(CCc2cccc(F)c2)C1 (stereo unspecified),-2%,i,0%,i,10
O=C(Nc1ccc(OC(F)(F)F)cc1)c1cc2ccccn2n1,·,10µM*,·,?,·
O=S(=O)(c1ccccc1)N1CN(c2ccc(F)cc2F)c2nc3ccccc3nc21,?,i,?,?,-7
CCC(=O)N1CCN(c2ccc(NC(=O)COc3ccc(C)cc3C)cc2)CC1,0%,i,13%,i,22
COc1ccc(NC(=O)CCC(=O)c2cccs2)cc1Cl,10%,i,1%,i,2
CCC(=O)c1ccc(OCC(O)CNC2CCCC2)cc1 (stereo unspecified),?,i,?,i,-12
Cc1ccc(NS(=O)(=O)c2ccc3c(c2)N(C)C(=O)CO3)cc1C,·,i,·,i,·
Nc1c(C(=O)NCc2ccccc2)c2nc3ccccc3nc2n1-c1ccc2c(c1)OCO2,5%,i,12%,i,-12
CCN(c1cccc2ccccc12)S(=O)(=O)c1ccc(Cl)nc1,-27%,?,?,i,-75*
COc1ccccc1CNc1cc(-c2ccccc2)nc2nncn12,·,i,·,i,·
CC(NCC(O)COc1ccc2ccccc2c1)c1ccccc1 (stereo unspecified),23µM*,?,?,?,-94*
O=C(COC(=O)Cn1nnc2ccccc21)Nc1ccccc1Br,-4%,i,-2%,i,16
CN(C(=O)CSc1nc2[nH]ncc2c(=O)[nH]1)c1ccccc1,0%,?,11%,i,31
Cc1ccc(S(=O)(=O)CCc2nnc(N)s2)cc1C,17%,i,-15%,i,21
Cc1nc([N+](=O)[O-])c(Sc2nc3ccccc3n2C)n1Cc1ccccc1,?,i,15µM*,i,-105*
CC(C)(C)c1ccc(-c2noc(CCC(=O)NCc3ccco3)n2)cc1,8%,?,?,?,-57*
Cc1cccc(OCC(O)Cn2c(=N)n(Cc3ccccc3)c3ccccc32)c1 (stereo unspecified),?,i,8%,?,-54*
CCC(C#CCN1CCCCC1)(CC)OCCC#N,-6%,i,3%,i,-17
O=C1NC(Cc2c[nH]c3ccccc23)C(=O)N1Cc1cccc2ccccc12 (stereo unspecified),-27%,i,0%,i,-101*
O=C(Cc1ccccc1)Nc1nc2ccccc2[nH]1,?,i,?,i,-5
CN(C)c1nc2c(N)ncnc2n1C1OC(CO)C(O)C1O (stereo unspecified),0%,i,0%,i,1
Cc1ccc2nc(N3C(=O)CNC3=S)sc2c1,?,?,18µM*,?,·
SMILES,SW480 rerep,KB-3-1 cytotox,MCF10A rerep,KB-V1 MDR tox,IL1B secr inh
O=c1cc(-c2ccc(Cl)cc2)[nH]c2ccccc12,?,?,15µM*,i,13
CS(=O)(=O)N(CC(=O)N1CCCCCC1)c1ccc(Br)cc1,-11%,i,3%,15µM*,0
Cc1nn(-c2ccccc2)c(C)c1-c1nnc(-c2c(C)nn(-c3ccccc3)c2C)o1,-13%,i,0%,9.2µM*,3
CCN1CCN(Cc2ccc(NC(=O)c3cc(NC(=O)c4cc(C)on4)cc(OC)c3)cc2C(F)(F)F)CC1,?,?,13%,?,-83*!
O=C(NCCCN1CCOCC1)c1ccc(Sc2ccc(Br)cc2)c([N+](=O)[O-])c1,0%,i,33%,i,16
Cc1cc(C)nc(-n2nc(C)cc2NC(=O)c2cccc(S(=O)(=O)N(C)C)c2)n1,0%,i,-7%,i,13
Nc1cc(N2CCCC2)c(Cl)cc1[N+](=O)[O-],-1%,?,14%,8.2µM*,-23
Cc1ccc(-c2ccc(=O)[nH]n2)cc1,0%,i,0%,?,0
CC(=O)c1c(C)c(C)c2n1CCn1c(C)ccc1-2,10%,i,-2%,i,27
Cc1sc2nc(SCC(=O)OC(C)C)n(C)c(=O)c2c1C,-9%,i,12%,15µM*,-11
CCOC(=O)COc1ccc2ccccc2c1/C=C/[N+](=O)[O-],?,18µM*,?,?,-92*
Cc1ccccc1CN(CC(=O)Nc1cccc([N+](=O)[O-])c1)S(=O)(=O)c1ccc(Cl)cc1,?,i,16%,5.8µM*,?
O=C(COc1ccccc1Cl)Nc1ccc(NC(=O)c2ccco2)cc1,-3%,i,1%,i,-59*
COCCNC(=O)CN(CCc1ccccc1)S(=O)(=O)c1ccc(OC)cc1,3%,i,-1%,18µM*,-9
O=C(Cc1coc2cc3c(cc12)CCC3)NCC1(N2CCCCC2)CCCCC1,-6%,i,9%,?,-82*
CCCn1c(N)c(N(CCOC)C(=O)c2ccc(S(=O)(=O)N3CCOCC3)cc2)c(=O)[nH]c1=O,-2%,i,-3%,i,4
Cc1cc(C)c(O)c(-c2cc(C(=O)Nc3ccc(S(=O)(=O)N4CCOCC4)cc3)[nH]n2)c1,?,?,?,?,-86*
CCOC(=O)c1ccc(N2C(=O)C3C(/C=C/c4ccccc4)OC4(C(=O)c5ccccc5C4=O)C3C2=O)cc1 (stereo unspecified),-6%,i,26µM*,i,28
CC(O)CN=c1cc(-c2ccccc2)oc2ccc(Cl)cc12 (stereo unspecified),25%,21µM*,?,?,-72*
CC(=O)c1cc2c(cc1NC(=O)c1ccc(-n3nc(C)cc3C)cc1)OCO2,?,i,?,i,?
CC(=O)Nc1ccc(S(=O)(=O)N2CCN(Cc3csc(C)n3)CC2)cc1,-4%,i,-2%,i,0
Cc1ccc(Cn2cnc3ccccc32)cc1,-4%,i,2%,?,-54*
Nc1c(C(=O)Nc2ccc(OC(F)(F)F)cc2)nnn1Cc1ccccc1,·,i,·,i,·
CN(c1ccc(F)cc1)S(=O)(=O)N1CCCC(C(=O)NCc2ccccc2Cl)C1 (stereo unspecified),·,16µM*,·,i,·
